Inconclusive results are not listed. Active and inactive are the calls of the source. The rule behind the calls is not given here.
How the values were obtained:
[1] = chitosan synthesis blockers in C. neoformans – flow cytometry, Cibacron Brilliant Red staining (AID 1347148); conditions: Cryptococcus neoformans chitosan, stronger effect = lower value; at 99.1 µM unless noted;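 note: compound exposure lasted three days at 37 degrees C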
[2] = rescue of PC12 cells from polyQ htt toxicity – LDH release (AID 1610); conditions: PC12 mutant huntingtin toxicity, final LDH at 4 uM, stronger effect = lower value

Compound	fold fluorescence [1]	normalised LDH release [2]
CN1CCN(CCCN2c3ccccc3Sc3ccc(C(F)(F)F)cc32)CC1	10.1 [at 122.7 µM] (inactive)	–
O=C1N=C(O)CN1/N=C/c1ccc(-c2ccc([N+](=O)[O-])cc2)o1	4.66 [at 159.1 µM] (inactive)	–
COc1cc2nc(N3CCN(C(=O)c4ccco4)CC3)nc(N)c2cc1OC	6.39 [at 130.4 µM] (inactive)	–
CNC(=O)Oc1ccc2c(c1)[C@]1(C)CCN(C)[C@@H]1N2C	–	0.859
CC[C@]1(O)C[C@@H]2CN(CCc3c([nH]c4ccccc34)[C@@](C(=O)OC)(c3cc4c(cc3OC)N(C)[C@H]3[C@@](O)(C(=O)OC)[C@H](OC(C)=O)[C@]5(CC)C=CCN6CC[C@]43[C@@H]65)C2)C1	15.3 [at 55 µM] (inactive)	–
O=C(c1ccccc1)c1ccc2n1CCC2C(=O)O (centres undefined)	–	0.828
NC(N)=NC(=O)c1nc(Cl)c(N)nc1N	7.16 [at 217.7 µM] (inactive)	–
COc1ccc2c(c1)c(CC(=O)O)c(C)n2C(=O)c1ccc(Cl)cc1	4.17 [at 139.7 µM] (inactive)	–
OCCN(CCO)c1nc(N2CCCCC2)c2nc(N(CCO)CCO)nc(N3CCCCC3)c2n1	2.89 (active)	–
